High-throughput results from PubChem BioAssay.
ATXN2 expr inh: inhibitors of ATXN2 expression | HEK-293 ATXN2-luciferase reporter, luminescence, 24 h | Potency, µM (doses to about 57 µM), for the others: at the top dose activity change, negative = inhibition, most hits filed as inhibitors | hit rate 0.72% among 360,000; further: on the % scale 0 is the no-effect control and ±100 the full control effect; nearly all actives have a fitted effect of over 55% in size
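qHTS (up to 57 uM final) was run with 24 h compound exposure of reporter cells at 37 °C. Each well was multiplexed: SteadyGlo luminescence measured ATXN2-luciferase expression after a fluorogenic Gly-Phe-AFC viability readout (25 uM final).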
HepG2 tox-1: HepG2 cytotoxicity, counter-screen for TGF-b inhibitors; HepG2 CAGA-GFP viability, ATP luminescence, 18 h; Potency, µM (highest dose often 46.1 µM), inactives show at the top dose activity change, negative = cytotoxicity, usual class: cytotoxic; hit rate 0.76% among 410,000
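CellTiter-Glo luminescence gave cytotoxicity after 18 hours at 37 degrees C. The cells were HepG2 CAGA-GFP in 1% FBS DMEM, stimulated with 500 pg/mL TGF-beta after compound addition. %Activity was normalised to no-cell wells (complete cell-killing) and DMSO (no toxicity), and curves were fitted and classified.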
HT1080NT lethal: kills 2HG-producing HT-1080-NT fibrosarcoma cells; HT-1080-NT fibrosarcoma viability, CellTiter-Glo ATP luminescence, 48 h; Potency, µM (series often up to 46.1 µM), without a hit: top-dose activity, negative = less viability, usual class: cytotoxic; hit rate 1.6% among 360,000; AID 686970;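 further: NT is the 2HG producing partner of a matched IDH1 knockdown line; 0% = DMSO-treated cells and -100% = media-only wells without cells; nearly all actives have a fitted effect of over 55% in size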
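Read-out is CellTiter-Glo luminescence after 10 minutes at room temperature, following 48 hours' compound treatment of HT-1080-NT cells (750 cells/well, RPMI, 5% FBS, 37 degrees C).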
HT1080 IDH1KD tx: toxicity to HT-1080 IDH1 knockdown cells (counter line); HT-1080 IDH1 knockdown viability, ATP luminescence, 48 h; Potency, µM (top dose mostly 46.1 µM), without a hit: at the highest dose activity, negative = toxicity, hits mostly cytotoxic; hit rate 2% among 360,000; AID 686971;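 further: 0% = DMSO wells and -100% = cell-free medium wells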
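Luminescent ATP read-out (CellTiter-Glo, 10 min at room temperature) after 48 h compound exposure at 37 °C gave viability of IDH1-knockdown HT-1080 cells. Activity was normalised to DMSO and cell-free wells, then fitted as concentration-response curves.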
TGFb inhibitor: TGF-b pathway inhibition. HepG2 CAGA-GFP TGF-b/SMAD3 reporter, GFP fluorescence, 18 h; TGF-beta stimulated, 500 pg/mL final. Potency, µM (series often up to 46.1 µM), without a hit: at the top dose activity, negative = inhibition, hits mostly inhibitors. hit rate 1.2% among 410,000. AID 588855; further: on the % scale 0 is the no-effect control and ±100 the full control effect; nearly all actives have a fitted effect of over 65% in size
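TGF-beta reporter screen: HEPG2 CAGA-GFP, 1% FBS, 500 pg/mL TGF-beta final, 18 h; per-cell GFP summed per well; curves fitted and categorized by class.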
ATXN viability: viability counter-screen for ATXN expression inhibitors; S2 cells (HEK-293 line with an ATXN2-luciferase reporter) viability, CellTiter-Fluor protease fluorescence, 24 h; Potency, µM (titrated, usually from 56.7 µM), most hits filed as cytotoxic; hit rate 0.49% among 400,000; AID 651635; further: nearly all actives have a fitted effect of over 40% in size
TGFb confirm: TGF-b pathway inhibition, cherry-pick retest | shares compounds with TGFb inhibitor | HepG2 CAGA-GFP TGF-b reporter, GFP fluorescence, 18 h; cells stimulated with TGF-beta, 500 pg/mL | hit rate 63% among 1,600 | Potency, µM (series often up to 46.1 µM), for the others: at the top dose activity, negative = inhibition, actives largely listed as inhibitors; further: on the % scale 0 is the no-effect control and ±100 the full control effect; nearly all actives have a fitted effect of over 65% in size
HepG2 tox-2: HepG2 cytotoxicity, TGF-b inhibitor counterscreen. shares compounds with TGFb inhibitor. HepG2 CAGA-GFP viability, ATP luminescence, 18 h; cells stimulated with TGF-beta, 500 pg/mL. Potency, µM (highest dose often 46.1 µM), inactives show at the highest dose activity, negative = cytotoxicity, most hits filed as inhibitors. hit rate 27% among 1,600. AID 720535; further: on the % scale 0 is the no-effect control and ±100 the full control effect; nearly all actives have a fitted effect of over 70% in size
TGFb CCL64 inh: TGF-b inhibition, CCL64 orthogonal assay | Potency, µM (series often up to 46.1 µM), without a hit: top-dose activity, negative = inhibition, hits mostly inhibitors | hit rate 41% among 1,600 | shares compounds with TGFb inhibitor | CCL64 CAGA-GFP reporter, TGF-b stimulated, GFP fluorescence, 18 h; further: nearly all actives have a fitted effect of over 65% in size
TGFb COP inh: TGF-b inhibition validated with COP promoter; shares compounds with TGFb inhibitor; HepG2 COP-GFP TGF-b reporter, GFP fluorescence, 18 h; cells stimulated by added recombinant TGF-beta; Potency, µM (series often up to 46.1 µM), inactives show top-dose activity, negative = inhibition, actives largely listed as inhibitors; hit rate 3% among 1,600; further: nearly all actives have a fitted effect of over 70% in size
Numbers without * were called inactive; i = inactive; u = inconclusive; x = no result shown; [ ] = another dose, or the depositor's remark. Compounds with a hit are over-represented: about 3.8% of the library has one in this group of screens. The call rests on the fitted dose curve; in most records, active means well fitted curve in the direction sought with a large enough effect; inconclusive means small, poorly fitted or top-dose-only effect, or another doubt; inactive means no such curve, though single readings can be large; an effect the other way counts as inactive or inconclusive. Potency means the concentration at half of the fitted maximal effect.

SMILES | ATXN2 expr inh | HepG2 tox-1 | HT1080NT lethal | HT1080 IDH1KD tx | TGFb inhibitor | ATXN viability | others
O=S(=O)(NC1CN2CCC1CC2)c1ccc(Cl)cc1 (stereo not given) | -12% | 3% | 5% | 3% | 0% | i
O=C1NCN(c2ccccc2)C12CCN(C(CCc1ccccc1)c1nnnn1-c1ccc3c(c1)OCCO3)CC2 (stereo not given) | 0% | 4% | u | -29% | 13µM* | u | TGFb confirm=u;HepG2 tox-2=-7%;TGFb CCL64 inh=4.1µM*;TGFb COP inh=6%
CCOc1cc2c(cc1OCC)-n1cccc1C(c1ccccc1OC)NC2 (stereo not given) | -28% | -11% | -19% | -16% | 0% | i
O=C(O)c1ccc2[nH]cc(CCCCN3CC=C(c4ccccc4)CC3)c2c1 | -3% | x | x | x | x | i
COC(=O)C1=C(c2ccc(-c3ccccc3)c(F)c2)C[C@@H]2CC[C@H]1N2C(=O)N1CCC(C)CC1 | -35% | 0% | u | u | 4.5µM* | u | TGFb confirm=7.3µM*;HepG2 tox-2=u;TGFb CCL64 inh=9.2µM*;TGFb COP inh=18%
c1cc2n(c1)-c1c(ccc3c1OCO3)CNC2c1ccc2c(c1)OCO2 (stereo not given) | -3% | -14% | u | u | -4% | i
C/C=C(\CC)C(=O)NC(N)=O | x | x | x | x | x | i
O=C1NCN(c2ccccc2)C12CCN(C(c1ccccc1)c1nnnn1Cc1ccccc1)CC2 (stereo not given) | u | 4% | -29% | u | 11µM* | u | TGFb confirm=18µM*;HepG2 tox-2=-12%;TGFb CCL64 inh=12µM*;TGFb COP inh=-1%
Cn1cccc1/C=C1\C(=O)NC(=O)N(Cc2ccco2)C1=O | 9% | -5% | -11% | -9% | 3% | i
CC1CCC/C=C/C2CC(O)CC2C(O)/C=C/C(=O)O1 (stereo not given) | u | -39% | u | u | 0.11µM* | u | TGFb confirm=0.065µM*;HepG2 tox-2=u;TGFb CCL64 inh=u;TGFb COP inh=67%
c1ccc(Nc2ccc(Nc3ccccc3)cc2)cc1 | -7% | -15% | -26% | -14% | 1% | i
O=C1C(=O)c2cccc3cccc1c23 | u | 7% | 0% | 6% | u | u
C#C[C@@]1(O)CC[C@@H]2[C@@H]3CCC4=CC(=O)CC[C@@]4(C)[C@H]3CC[C@]21C | x | x | x | x | x | i
Cc1cc2oc(=O)cc(-c3ccccc3)c2c(C)c1-c1ccc(CO)cc1 | -14% | -27% | 0% | 0% | u | u
O=C1NCN(c2ccccc2)C12CCN(C(CCc1ccccc1)c1nnnn1Cc1ccccc1)CC2 (stereo not given) | u | -1% | u | u | 18µM* | u | TGFb confirm=15µM*;HepG2 tox-2=u;TGFb CCL64 inh=12µM*;TGFb COP inh=76%
COc1ccc(C(c2nnnn2-c2ccc(OC)cc2)N2CCC(n3c(=O)[nH]c4ccccc43)CC2)cc1 (stereo not given) | u | -2% | u | u | 11µM* | u | TGFb confirm=16µM*;HepG2 tox-2=-27%;TGFb CCL64 inh=13µM*;TGFb COP inh=51%
CCOC(=O)c1cnc(SCc2ccc(Cl)c(Cl)c2)nc1N1CC1 | -28% | -21% | u | 9.2µM* | 0% | u
CC[C@]1(O)CC[C@H]2[C@@H]3CCC4=CCCC[C@@H]4[C@H]3CC[C@@]21C | -23% | x | x | x | x | u
CC[C@H](C)[C@@H]1NC(=O)CNC(=O)c2csc(n2)[C@H](C(C)(C)O)OC(=O)C(C)(C)[C@H](CCCC(C)(Cl)Cl)OC(=O)c2csc1n2 | -34% | -36% | 2.1µM* | 0.073µM* | u | i
COc1ccc(N/N=C/c2c(O)n(-c3ccc(C)c(C)c3)c(=O)[nH]c2=O)cc1 | 1% | -10% | u | u | -7% | i
NC(=Nc1ccccc1)NN=Cc1c[nH]c2ccccc12 | -3% | -45% | u | u | u | u
CC(/C=N/NC(=O)c1cc(-c2ccncc2)nc2ccccc12)=C\c1ccco1 | -7% | -6% | 0.89µM* | 1µM* | u | i
CCCCC[C@H]1CCCCC[C@H](O)C[C@@H](O)[C@H](O)/C=C/C(=O)O1 | -23% | x | -27% | -23% | x | i
COc1ccc(NC(=O)c2cn(CCC#N)nc2-c2cccc([N+](=O)[O-])c2)cc1 | 0% | 8% | -21% | 1% | 9% | u
CCOC(=O)[C@]12Cc3ccccc3[C@H]1N(C(C)C)C(=O)c1ccccc12 | u | x | u | 21µM* | x | x
CC(=O)O[C@@]12CO[C@@H]1C[C@H](O)[C@@]1(C)C(=O)[C@H](O)C3=C(C)[C@@H](OC(=O)[C@H](O)[C@@H](NC(=O)c4ccccc4)c4ccccc4)C[C@@](O)([C@@H](OC(=O)c4ccccc4)C12)C3(C)C (stereo not given in full) | -13% | -15% | 0.0073µM* | u | -28% | i
CC(C)CC(N)c1csc(NC(=O)Nc2ccccc2-c2ccccc2)n1 (stereo not given) | -27% | -97% | u | -21% | u | 25µM*
COC(=O)C1=C(c2ccc3ccccc3c2)C[C@@H]2CC[C@H]1N2C(=O)N1CCOCC1 | 0% | -29% | -10% | -18% | 13µM* | i | TGFb confirm=u;HepG2 tox-2=-5%;TGFb CCL64 inh=5%;TGFb COP inh=1%
CSCCC(c1nnnn1C1CCCCC1)N1CCC(n2c(=O)[nH]c3ccccc32)CC1 (stereo not given) | u | -2% | u | u | 14µM* | u | TGFb confirm=26µM*;HepG2 tox-2=-20%;TGFb CCL64 inh=-31%;TGFb COP inh=-1%
